Sampled rows, rich in hits. Any-hit rate of the full collection: about 3.5%.
BoNT A protease = inhibitors of Botulinum neurotoxin A light chain protease. AID 588499. multiplex microsphere protease substrate cleavage, flow cytometry. 0.17% of 360,000 active. inhibition, % at 10 µM
Anthrax LF prot = inhibitors of Bacillus anthracis lethal factor protease; P15917; multiplex microsphere protease cleavage assay, LF; inhibition, % at 10 µM; 0.12% of 360,000 active; AID 588501
Bead autofluor = flagged as autofluorescent in microsphere protease counterscreen; compound autofluorescence counterscreen, microsphere flow cytometry; active compounds read high; fluorescence intensity (test concentration not listed); 3.1% of 360,000 active; in the data active = fluorescence intensity above about 16000; inconclusive = no clear call, values can overlap the other calls
BoNT F protease = BoNT F light chain protease inhibition; Multiplex microsphere protease cleavage assay, flow cytometry; inhibition, % at 10 µM; 0.22% of 360,000 active; AID 588497; in the data active = inhibition above about 35%, passing the limit was not always enough; inconclusive = no clear call, values can overlap the other calls
Hits are given with their value; n = inactive; u = inconclusive. Rule as the data show it, unless noted: active = inhibition above about 30%; inconclusive = no clear call, values can overlap the other calls; inactive = below that.

SMILES	BoNT A protease	Anthrax LF prot	Bead autofluor	BoNT F protease
CCOC(=O)N1CCN(CC(=O)Nc2c(C(=O)OC)[nH]c3cc(C)ccc23)CC1	n	n	23057	n
C/C(CC1CC(COCCC(C)C)OC1=O)=N\NC(N)=S (stereo not given)	n	n	20283	n
CCSc1nc2ccccc2n1C(=O)c1ccc(S(=O)(=O)N2CCCCC2)cc1	n	n	20953	n
O=C(O)c1ccccc1OCCOc1ccccc1C(=O)O	n	n	n	n
O=S(=O)(c1ccc2ccccc2c1)N1CCN(C2CCN(Cc3ccccc3)CC2)CC1	n	n	23769	n
C=CCn1c(SCc2nc3ccccc3[nH]2)nnc1-c1ccc(OC)cc1	n	n	20347	n
CC(C)CC(=O)N1CCN(Cc2ccccc2Cl)CC1	n	n	n	n
O=NN(CC(=O)NNc1ccccc1)CC(=O)NNc1ccccc1	n	n	n	n
COc1ccccc1CNC(=O)COc1ccc(S(=O)(=O)N2CCOCC2)cc1C	n	n	n	n
CCOc1ccc(-n2c(C)nnc2SCC(=O)N(CC)CC)cc1	n	n	19915	n
Cc1ccc2c(c1)N(CCC(=O)NCc1ccco1)C(=O)CO2	n	n	22695	n
COC(=O)c1cc([N+](=O)[O-])c(-n2cncn2)c([N+](=O)[O-])c1	n	n	n	n
O=C(c1ccccc1)N1CCN(C(=S)NCc2ccco2)CC1	n	n	n	n
Cc1cc(N=Cc2c(O)n(-c3ccc4c(c3)OCO4)c(=O)c3ccccc23)ccn1	n	n	n	n
Cc1cc(NC(=O)c2cnn3c(C(F)F)cc(-c4ccccc4)nc23)no1	u	n	22272	n
COC(=O)c1ccc(/C=N\N2CCN(Cc3ccc(C)cc3)CC2)cc1	u	n	16594	n
O=C(COC(=O)c1ccc(Cl)s1)c1cc2ccccc2o1	n	n	20753	n
CCC(CC)N1CCN(Cc2nc3ccccc3c(=O)n2-c2ccc(F)cc2)CC1	n	n	n	u
CCOc1ccc(-n2c(SCC(=O)Nc3ccc4c(c3)OCO4)nc3ccccc3c2=O)cc1	n	n	n	n
CCCCCCCCNC(=O)c1cnccn1	n	n	n	n
O=C1c2ccccc2C(c2nc3ccccc3[nH]2)N1c1ccccn1 (stereo not given)	n	n	n	n
Cn1c(=O)[nH]c(=O)c2c1nc(N1CCc3ccccc3C1)n2CCSc1nc2ccccc2s1	n	n	16749	n
CCOc1ccc(NS(=O)(=O)c2ccc(C(=O)NCC(c3ccc(OC)cc3)N3CCCC3)cc2)cc1 (stereo not given)	n	n	n	n
O=C(Oc1ccc(Br)cc1C(=S)N1CCOCC1)c1ccc([N+](=O)[O-])cc1[N+](=O)[O-]	n	n	n	n
O=C1C2C3C=CC(C3=C3CCCCC3)C2C(=O)N1c1ccccc1 (stereo not given)	n	n	n	n
SMILES	BoNT A protease	Anthrax LF prot	Bead autofluor	BoNT F protease
Cc1cc2cc(CNC(=S)Nc3ccc(OC(F)(F)F)cc3)ccc2n1C	60	n	n	n
Cc1ccc(C(C(=O)NC2CCCC2)N(C(=O)c2csnn2)C2CCCC2)o1 (stereo not given)	u	n	21439	n
CCOc1ccc2oc(-c3ccccc3)c(C(=O)N3CCN(C)CC3)c2c1	n	n	22066	n
CCCc1cc(=O)[nH]c(SCC(=O)N(CCOC)c2c(N)n(Cc3ccccc3)c(=O)[nH]c2=O)n1	n	n	n	n
COc1ccc2cc(C#N)c(SCC(=O)NNC(=O)Cc3ccccc3)nc2c1	n	n	19935	n
COc1ccc(S(=O)(=O)N2CCOC23CCN(S(=O)(=O)c2c(C)cc(C)cc2C)CC3)cc1	n	n	n	n
CCc1cc(C(=O)N(CC)CC(=O)Nc2ccc(OC)cc2)sc1C	n	n	n	n
CCOC(=O)N1CCN(CC(=O)Nc2c(C(=O)OC)[nH]c3ccc(Cl)cc23)CC1	n	n	n	n
CCc1ccc(OCCNC(=O)c2ccc(S(=O)(=O)N(C)C)cc2)cc1	n	n	22522	n
Cn1c(NCc2ccccc2)nc2c1c(=O)n(Cc1ccccc1)c(=O)n2C	n	n	n	n
OC[C@@H]1CN(CCNc2ccccc2)C[C@H](n2cnc3c(NCc4ccncc4)ncnc32)O1	n	n	n	n
Cc1ccc(CSc2nnc(-c3cccs3)n2C)cc1	n	n	n	n
Cn1c(SCc2nc3ccccc3[nH]2)nnc1-c1cccs1	u	n	23403	n
CCCS(=O)(=O)c1c(S(=O)(=O)CCC)c2c(N)cccn2c1C(=O)c1ccccc1	u	n	16615	n
Cc1ccc(C)c(S(=O)(=O)N2CCCOC2CNC(=O)C(=O)NC2CC2)c1 (stereo not given)	n	n	n	n
COc1ccc(NC(=O)CN(C)C(C)C(=O)N2CCCCC2)cc1 (stereo not given)	n	n	21556	n
